Experimental findings from PubChem BioAssay are described below.

For part of these data: Measured potencies and affinities stand elsewhere. Calls of active or inactive are those of the source.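 How the source made its calls, unless noted: active means membrane potential signal rise above negative control mean plus 3 SD in both duplicates, also active in the earlier TRPC4 screen; inactive means the rest.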

What is called inhibition is the drop in the measured response relative to a control, in per cent.

The subject of assay [1] is TRPC4 beta (transient receptor potential cation channel C4), mouse. Nature of the assay: activators of mouse TRPC4 channel, confirmation, cell-based, Fluo4 calcium, HEK293 TRPC4beta/mu-opioid, duplicates, 10 µM (AID 2426;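 active means fluorescence ratio normalized to control raised more than 50% in primary screen plus both repeat runs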;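 on activation: percent rise of integrated ratio over buffer wells lacking compound which define 0%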). Particulars: Fluo4 calcium fluorescence, at 10 µM; active compounds read high.
The subject of assay [2] is transient receptor potential cation channel C4 beta (TRPC4), mouse. Put plainly: activators of mouse TRPC4 channel, confirmation, cell-based, second round, Fluo4, HEK293 TRPC4beta/mu-opioid, 1 µM (AID 2461;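 active means primary screen active and over 50% activation in each of two duplicate runs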). Particulars: Fluo4 calcium fluorescence, at 1 µM; active compounds read high.
Assay [3] relates to TRPC4 (transient receptor potential cation channel C4 beta), mouse. Nature of the assay: positive allosteric modulators of mouse TRPC4, confirmation, cell-based, second round, Fluo-4, HEK293 TRPC4beta/mu-opioid, 1 µM (AID 2554;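 active means primary screen hit whose fluorescence ratio, in both repeats, exceeds the weak agonist control mean by 3 SD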). Particulars: DAMGO EC20, Fluo-4 calcium flux, at 1 µM; active compounds read high.
The test system of assay [4] is TRPC4 beta (transient receptor potential cation channel C4), mouse. Put plainly: positive allosteric modulators of mouse TRPC4, confirmation, cell-based, Fluo-4, HEK293 TRPC4beta/mu-opioid (AID 2555;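 active means primary screen hit whose calcium fluorescence ratio, in both repeats, exceeds the weak agonist control mean by 3 SD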). Particulars: DAMGO EC20, Fluo-4 calcium flux, at 10 µM; active compounds read high.
The target in assay [5] is Short transient receptor potential channel 4 (Mus musculus) (UniProt Q9QUQ5). Nature of the assay: inhibitors of mouse TRPC4 channel, confirmation, cell-based, Fluo4, HEK293 TRPC4beta/mu-opioid (AID 2636;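 active means calcium signal cut by more than 3 SD below the full-agonist control yet still positive, in both repeats and the earlier primary screen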). Particulars: DAMGO, Fluo4 calcium flux, at 10 µM; active compounds read high.
Assay [6] has the same target. Nature of the assay: inhibitors of mouse TRPC4 channel, confirmation, cell-based, second round, Fluo4, HEK293 TRPC4beta/mu-opioid, 1 µM (AID 2637;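 active means calcium signal ratio cut to more than 3 SD under the fully stimulated control mean yet still positive, in both repeats and the primary screen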;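 on inhibition: percent of integrated ratio relative to wells lacking test compound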). Particulars: Fluo4 calcium flux, DAMGO, at 1 µM; active compounds read high. For orientation: A change in cytosolic calcium serves as a functional read-out for many receptors and channels.
Assay [7] shares this target. Nature of the assay: mouse TRPC4 channel activators, dose response, cell-based, HEK293 TRPC4/mu-opioid, Fluo-4 calcium (AID 434937;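 active means primary screen activator hit with a dose response curve and TRPC4 channel activation at any tested dose; inactive means no activation, no dose response, or not a primary hit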).
Assay [8] shares this target. Nature of the assay: TRPC4 positive allosteric modulators, dose response, cell-based, HEK293 TRPC4/mu-opioid, Fluo-4 calcium, EC20 DAMGO (AID 434941;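 active means earlier screen potentiator hit that boosts the TRPC4 ion channel at some dose, with a dose response; inactive means no potentiation, no dose response, or not a prior hit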;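 further: calcium entry triggered by an EC20 dose of DAMGO at the co-expressed mu-opioid receptor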).
Assay [9] has the same target. Put plainly: mouse TRPC4 channel inhibitors, dose response, cell-based, HEK293 TRPC4/mu-opioid, Fluo-4 calcium (AID 434942;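 active means primary screen inhibitor hit that blocks the TRPC4 channel at some tested dose, yielding a dose curve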).
The target in assay [10] is Short transient receptor potential channel 6 (Mus musculus) (UniProt Q61143). Nature of the assay: inhibition of mouse TRPC6 channel, confirmation, selectivity assay for TRPC4 inhibitor project, cell-based, HEK293, membrane potential dye, duplicate (AID 434948;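 active means active in primary screen and both duplicates, each dropping signal beyond three positive-control SD with fluorescence still positive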). Particulars: HEK293 TRPC6, membrane potential dye fluorescence, at 10 µM, stimulated with maximal-effect acetylcholine; active compounds read high.

The target is the same in assay [11]. Put plainly: activation of mouse TRPC6 channel, confirmation, selectivity assay for TRPC4 activator project, cell-based, HEK293, membrane potential dye, duplicate (AID 434950). Particulars: HEK293 TRPC6, membrane potential fluorescence, at 10 µM; active compounds read high.
Assay [12] shares this target. Put plainly: TRPC6 potentiation by TRPC4 potentiator hits, confirmation, selectivity assay for TRPC4 potentiator project, HEK293 cells, membrane potential dye, duplicate (AID 434952;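 active means compound raising the membrane signal above positive-control mean plus 3 SD in both repeats, and a primary screen hit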). Particulars: HEK293 TRPC6, membrane potential dye fluorescence, at 10 µM, maximal acetylcholine added after compound; active compounds read high.
Assay [13] addresses Short transient receptor potential channel 4 (Mus musculus) (UniProt Q9QUQ5). Nature of the assay: calcium flux activators in TRPC4/5HT1a cells, counter-screen for TRPC4 activator project, cell-based, second counter screen, HEK293 TRPC4/5HT1a, Fluo-4 (AID 434977;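 active means calcium signal rise above buffer-control mean plus 5 SD in both duplicates, and also a hit in the primary screen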;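 on activation: plate controls were assay buffer for no effect and maximal serotonin response for full effect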). Particulars: Fluo-4 calcium flux, at 10 µM; active compounds read high.
Assay [14] is described as follows: calcium flux inhibitors in TRPC4/5HT1a cells, confirmation, counter-screen for TRPC4 inhibitor project, cell-based, second counter screen, HEK293 TRPC4/5HT1a, Fluo-4 (AID 434978;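 active means primary screen active whose calcium signal fell more than 3 SD beyond the full-serotonin control mean in both duplicate plates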;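 further: serotonin given first at submaximal then at maximal dose after compound preincubation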). Particulars: Fluo-4 calcium flux, at 10 µM, serotonin added to trigger calcium flux; active compounds read high.
Assay [15] relates to TRPC4 (mouse), co-expressed with 5HT1a in HEK293. Put plainly: calcium flux potentiators in TRPC4/5HT1a cells, confirmation, counter-screen for TRPC4 potentiator project, cell-based, second counter screen, HEK293 TRPC4/5HT1a, Fluo-4 (AID 434979;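 active means signal rise over 3 SD above mean of control wells given weak agonist, in both repeats and first screen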). Particulars: Fluo-4 calcium flux, at 10 µM, serotonin added at its EC20 dose; active compounds read high.
Assay [16] can be described thus: calcium flux activation in mu-opioid HEK293 cells, confirmation, counter-screen for TRPC4 activator project, cell-based, HEK293 mu-opioid receptor line (AID 449723;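 active means hit in primary screen, with calcium signal over 5 SD above buffer well mean in both duplicates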;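 further: counter screen cells carry the mu-opioid receptor alone and lack TRPC4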). Particulars: Fluo-4 calcium fluorescence, at 10 µM; active compounds read high.
Assay [17] in a line: calcium flux enhancement in mu-opioid HEK293 cells, confirmation, counter-screen for TRPC4 allosteric potentiator project, cell-based, HEK293 mu-opioid receptor line (AID 449724;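 active means calcium signal rise more than 3 SD above the low-dose agonist control mean, in both duplicate plates and the primary screen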;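 further: HEK293 cells carrying mu-opioid receptor only with no TRPC4 channel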). Particulars: Fluo-4 calcium flux, at 10 µM, compound added before EC20 DAMGO stimulus; active compounds read high.
Assay [18] is described as follows: thallium flux activation in parental CHO cells, counter-screen for KCNQ1 potentiator project (AID 493006;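 active means duplicate-averaged activation above buffer control mean plus 5 SD of those controls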;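 on activation: fluorescence ratio of max minus min over baseline after K+ and Tl+ depolarization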). Particulars: parental CHO-K1 cells, FluxOR thallium flux, at 10 µM; active compounds read high. (A counterscreen serves to expose hits that act by an unwanted route or on another target.)
Assay [19] deals with Potassium voltage-gated channel subfamily KQT member 1 (Homo sapiens) (UniProt P51787). Nature of the assay: KCNQ1 potassium channel potentiators, confirmation, FluxOR thallium flux, CHO cells, duplicates (AID 493007;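 active means potentiation averaged over duplicate wells exceeding buffer-only control mean by more than 3 SD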;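 on outcome: cells depolarized by a potassium plus thallium sulfate stimulus after compound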;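 on potentiation: 0% = buffer-only wells and 100% = R-L3 activator control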). Particulars: KCNQ1 cell line, FluxOR thallium flux fluorescence, at 10 µM; active compounds read high, % of reference activator effect, buffer zero.
The target in assay [20] is Potassium voltage-gated channel subfamily KQT member 2 (Rattus norvegicus) (UniProt O88943). Nature of the assay: rat KCNQ2 channel potentiation, selectivity assay for KCNQ1 potentiator project, KCNQ2-CHO-K1 cells (AID 493009;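 active means mean duplicate potentiation above the buffer control mean plus 5 SD of buffer wells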;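 further: assay conditions were tuned for KCNQ1 rather than KCNQ2 modulators; signal is max minus min fluorescence divided by baseline after thallium stimulus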). Particulars: FluxOR thallium flux fluorescence, at 10 µM; active compounds read high, scaled: buffer 0, activator control 100.
Potassium voltage-gated channel subfamily KQT member 2 (Rattus norvegicus), sequence (O88943 whole entry, looked up): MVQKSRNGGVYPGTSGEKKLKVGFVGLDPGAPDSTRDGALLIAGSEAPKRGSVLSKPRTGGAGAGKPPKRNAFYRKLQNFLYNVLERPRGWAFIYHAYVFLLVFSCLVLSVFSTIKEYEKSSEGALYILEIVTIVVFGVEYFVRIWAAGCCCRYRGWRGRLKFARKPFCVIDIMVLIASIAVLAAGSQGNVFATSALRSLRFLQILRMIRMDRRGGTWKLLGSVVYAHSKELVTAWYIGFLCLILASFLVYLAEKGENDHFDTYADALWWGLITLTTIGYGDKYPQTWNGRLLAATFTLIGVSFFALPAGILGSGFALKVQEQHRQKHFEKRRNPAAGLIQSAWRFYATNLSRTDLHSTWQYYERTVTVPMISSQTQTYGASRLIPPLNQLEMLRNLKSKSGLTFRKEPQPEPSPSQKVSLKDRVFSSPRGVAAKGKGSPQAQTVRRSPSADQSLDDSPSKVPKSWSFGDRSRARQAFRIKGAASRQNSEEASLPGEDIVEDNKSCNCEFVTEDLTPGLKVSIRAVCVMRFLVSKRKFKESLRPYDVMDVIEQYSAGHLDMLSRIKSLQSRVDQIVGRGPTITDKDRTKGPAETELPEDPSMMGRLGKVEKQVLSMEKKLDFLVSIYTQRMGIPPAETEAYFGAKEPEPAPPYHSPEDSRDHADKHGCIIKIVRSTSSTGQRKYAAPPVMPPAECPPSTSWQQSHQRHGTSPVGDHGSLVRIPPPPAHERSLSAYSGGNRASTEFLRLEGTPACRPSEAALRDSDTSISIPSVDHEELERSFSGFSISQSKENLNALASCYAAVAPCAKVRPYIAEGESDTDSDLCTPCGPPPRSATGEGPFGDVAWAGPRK

Short transient receptor potential channel 6 (Mus musculus), sequence (Q61143 whole entry, looked up): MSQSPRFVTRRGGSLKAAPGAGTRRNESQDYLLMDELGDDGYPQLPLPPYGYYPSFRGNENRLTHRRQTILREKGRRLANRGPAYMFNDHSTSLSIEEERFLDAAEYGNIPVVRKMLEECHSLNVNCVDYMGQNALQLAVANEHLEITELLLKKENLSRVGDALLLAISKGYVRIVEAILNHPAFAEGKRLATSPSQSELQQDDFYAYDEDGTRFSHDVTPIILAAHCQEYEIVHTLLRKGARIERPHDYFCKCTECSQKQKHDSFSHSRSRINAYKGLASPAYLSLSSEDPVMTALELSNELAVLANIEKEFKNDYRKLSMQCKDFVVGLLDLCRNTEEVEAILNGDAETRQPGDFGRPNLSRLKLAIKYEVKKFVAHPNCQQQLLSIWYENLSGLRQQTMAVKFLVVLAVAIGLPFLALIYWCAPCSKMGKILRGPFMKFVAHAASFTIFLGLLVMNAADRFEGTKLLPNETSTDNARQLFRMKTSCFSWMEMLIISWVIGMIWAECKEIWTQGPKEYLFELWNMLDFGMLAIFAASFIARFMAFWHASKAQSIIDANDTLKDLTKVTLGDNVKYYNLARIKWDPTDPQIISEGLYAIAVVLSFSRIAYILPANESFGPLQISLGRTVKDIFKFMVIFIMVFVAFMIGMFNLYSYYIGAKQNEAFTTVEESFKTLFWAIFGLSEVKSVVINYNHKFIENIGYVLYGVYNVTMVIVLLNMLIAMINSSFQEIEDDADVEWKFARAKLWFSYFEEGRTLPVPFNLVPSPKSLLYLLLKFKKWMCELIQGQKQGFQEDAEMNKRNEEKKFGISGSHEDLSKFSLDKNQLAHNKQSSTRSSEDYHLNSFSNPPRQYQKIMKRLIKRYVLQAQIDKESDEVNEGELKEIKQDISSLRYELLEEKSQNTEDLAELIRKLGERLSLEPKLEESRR
Short transient receptor potential channel 4 (Mus musculus), sequence (Q9QUQ5 whole entry, looked up): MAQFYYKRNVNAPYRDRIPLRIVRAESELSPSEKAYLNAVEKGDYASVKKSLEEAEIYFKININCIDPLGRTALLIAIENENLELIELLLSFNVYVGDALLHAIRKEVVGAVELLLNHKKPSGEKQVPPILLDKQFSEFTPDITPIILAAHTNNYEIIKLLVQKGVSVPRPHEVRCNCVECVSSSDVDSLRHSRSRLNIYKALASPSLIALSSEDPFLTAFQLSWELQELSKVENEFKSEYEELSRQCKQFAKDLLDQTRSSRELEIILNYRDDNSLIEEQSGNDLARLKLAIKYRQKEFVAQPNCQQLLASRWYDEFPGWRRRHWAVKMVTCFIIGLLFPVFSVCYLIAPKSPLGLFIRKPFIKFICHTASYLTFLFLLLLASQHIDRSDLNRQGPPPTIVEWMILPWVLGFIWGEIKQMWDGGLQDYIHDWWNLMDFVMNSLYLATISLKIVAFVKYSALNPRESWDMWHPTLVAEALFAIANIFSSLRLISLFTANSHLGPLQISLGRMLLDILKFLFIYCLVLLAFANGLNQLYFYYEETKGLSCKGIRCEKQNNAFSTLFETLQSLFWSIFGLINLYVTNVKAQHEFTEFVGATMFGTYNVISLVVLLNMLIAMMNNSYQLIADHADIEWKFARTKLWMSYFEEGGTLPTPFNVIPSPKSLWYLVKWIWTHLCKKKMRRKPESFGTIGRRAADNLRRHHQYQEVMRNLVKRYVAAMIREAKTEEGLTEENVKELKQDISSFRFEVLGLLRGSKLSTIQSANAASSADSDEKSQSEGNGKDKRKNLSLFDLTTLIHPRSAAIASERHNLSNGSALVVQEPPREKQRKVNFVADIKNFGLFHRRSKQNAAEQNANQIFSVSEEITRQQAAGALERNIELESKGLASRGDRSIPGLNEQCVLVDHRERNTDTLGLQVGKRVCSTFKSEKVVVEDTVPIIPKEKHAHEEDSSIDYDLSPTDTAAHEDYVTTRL
Potassium voltage-gated channel subfamily KQT member 1 (Homo sapiens), sequence (P51787 whole entry, looked up): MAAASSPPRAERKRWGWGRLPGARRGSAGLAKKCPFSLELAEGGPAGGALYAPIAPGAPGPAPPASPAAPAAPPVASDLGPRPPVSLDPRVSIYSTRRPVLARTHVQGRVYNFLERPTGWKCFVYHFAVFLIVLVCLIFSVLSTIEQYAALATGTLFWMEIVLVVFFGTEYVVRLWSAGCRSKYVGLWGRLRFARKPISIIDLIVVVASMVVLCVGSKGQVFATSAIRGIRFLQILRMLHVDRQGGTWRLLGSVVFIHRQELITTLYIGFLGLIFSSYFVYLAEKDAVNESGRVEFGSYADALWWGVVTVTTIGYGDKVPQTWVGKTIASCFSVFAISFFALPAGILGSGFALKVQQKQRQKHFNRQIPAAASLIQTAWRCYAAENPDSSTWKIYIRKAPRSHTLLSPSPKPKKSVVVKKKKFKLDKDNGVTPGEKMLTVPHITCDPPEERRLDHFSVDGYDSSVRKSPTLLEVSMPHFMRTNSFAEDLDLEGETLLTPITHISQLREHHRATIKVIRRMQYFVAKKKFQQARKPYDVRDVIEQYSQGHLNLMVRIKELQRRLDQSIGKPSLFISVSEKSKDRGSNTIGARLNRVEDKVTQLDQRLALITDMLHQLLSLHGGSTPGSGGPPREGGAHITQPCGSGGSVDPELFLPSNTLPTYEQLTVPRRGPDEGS

On to `CCN(C(=O)c1cc2c(s1)-c1ccccc1OC2)c1cc(OC)ccc1OC`, for which the result in assay [1], in [2], in [3], in assay [4], in [5] and in assay [6] was inactive. The result in [7], in assay [8], in assay [9], in [10], in assay [11] and in assay [12] was inactive. Further, the outcome in assay [13], in assay [14], in [15], in assay [16] and in assay [17] was inactive.
Turning to `CC(C)OC(=O)C1CC=CCC1C(=O)Nc1ccc(Cl)cc1` (stereo unspecified), the result in [1], in [2], in assay [3], in [4], in [5] and in assay [6] was inactive. Besides, the result in assay [7], in [8], in [9], in assay [10], in [11] and in assay [12] was inactive. For the same molecule, the result in [13], in assay [14], in assay [15], in assay [16] and in [17] was inactive.
Regarding `Cc1ccccc1OCCNc1cc(N2CCNCC2)ccc1[N+](=O)[O-]`, the result in [1], in [2], in assay [3], in assay [4], in assay [5] and in [6] was inactive. Further, the outcome in assay [7], in assay [8], in assay [9], in assay [10], in [11] and in assay [12] was inactive. The outcome in assay [13], in assay [14], in assay [15], in assay [16] and in assay [17] was inactive.
`Cc1ccc(S(=O)(=O)N2CCN(c3cc4c(cc3[N+](=O)[O-])n(C)c(=O)n4C)CC2)cc1`: the outcome in assay [1], in [2], in [3], in [4], in assay [5] and in assay [6] was inactive. Also, the result in assay [7], in assay [8], in assay [9], in assay [10], in [11] and in [12] was inactive. Moreover, the outcome in [13], in assay [14], in assay [16] and in assay [17] was inactive. In addition, in assay [15], the potentiation was 10.6% (active).
For the molecule `CCOCCCn1c(=S)[nH]c2cc(C(=O)NCCCN(CC)CC)ccc2c1=O`, the outcome in assay [1], in assay [2], in [5], in [6], in [7] and in assay [8] was inactive. Also, the outcome in [9], in [10], in assay [11], in assay [12], in [13] and in assay [14] was inactive. Further, the outcome in assay [16] and in assay [17] was inactive. Besides, the potentiation in [3] was 18% (active); in [4], 10% (active); in assay [15], 16.1% (active).
`CC(C)Oc1cc(N)c(Cl)cc1Cl`: the outcome in [1], in assay [2], in assay [3], in assay [4], in assay [5] and in [6] was inactive. For the same molecule, the outcome in assay [7], in assay [8], in assay [9], in assay [10], in [11] and in assay [12] was inactive. In addition, the result in assay [13], in assay [14], in assay [15], in [16] and in assay [17] was inactive.
For `C=CCNC(=S)N/N=C/c1ccc(C(C)(C)C)cc1`, the result in assay [1], in assay [2], in assay [3], in [4], in assay [7] and in assay [8] was inactive. The outcome in assay [9], in assay [10], in [11], in assay [12], in assay [13] and in assay [14] was inactive. Besides, the outcome in [15], in [16] and in assay [17] was inactive. For the same molecule, the inhibition is 79% (active) in assay [5] and 41% (active) in [6].
With `CC(C)(C)C(=O)NCCCc1nc2ccccc2n1CCCOc1ccc(Cl)cc1`, the result in assay [1], in assay [2], in assay [3], in assay [4], in assay [5] and in assay [6] was inactive. The result in [7], in assay [8], in assay [9], in assay [10], in assay [11] and in [12] was inactive. For the same molecule, the result in [13], in assay [14], in assay [15], in assay [16] and in assay [17] was inactive.
Take `CCCCCc1ccc(OCCCC[n+]2ccccc2)c(CCCCC)c1`: the result in assay [1], in [2], in [3], in assay [4], in assay [5] and in assay [6] was inactive. For the same molecule, the outcome in assay [7], in [8], in assay [9], in assay [10], in assay [11] and in assay [12] was inactive. Also, the outcome in assay [13], in assay [14], in [15], in [16] and in assay [17] was inactive.
Turning to `c1ccc2c3c([nH]c2c1)CCNC3`, the result in assay [1], in assay [2], in assay [3], in assay [4], in assay [5] and in [6] was inactive. Also, the result in assay [7], in [8], in assay [9], in assay [10], in assay [11] and in [12] was inactive. Besides, the result in assay [13], in assay [14], in assay [15], in [16] and in assay [17] was inactive.
As to `COc1cc(OC)c2c(-c3ccccc3)cc(=O)oc2c1C(CCN1CCCCC1)c1ccc(N(C)C)cc1` (stereo unspecified), the activation in assay [1] was 82% (active); in [13], 38.3% (active). Further, the outcome in assay [2], in [3], in [4], in assay [5], in assay [6] and in assay [7] was inactive. Moreover, the outcome in assay [8], in assay [9], in assay [10], in assay [11], in [12] and in assay [14] was inactive. The result in assay [15], in [16] and in assay [17] was inactive.
Turning to `O=C(O)CCCN1C(=O)/C(=C\c2ccc(-c3nc4ccccc4s3)o2)SC1=S`, the result in assay [1], in [2], in assay [3], in assay [5], in assay [6] and in assay [7] was inactive. In addition, the outcome in assay [8], in assay [9], in [10], in assay [11], in assay [12] and in assay [13] was inactive. In addition, the outcome in [14], in assay [16], in assay [17], in [18], in assay [19] and in assay [20] was inactive. The potentiation in assay [4] is 10% (active); in assay [15], 22.6% (active).
On to `CN1CCN(Cc2nc3ccccc3n2C)CC1CCO` (stereo unspecified), for which the result in assay [1], in assay [2], in [3], in [4], in assay [5] and in assay [6] was inactive. Besides, the result in [7], in assay [8], in [9], in [10], in assay [11] and in [12] was inactive. Moreover, the result in [13], in assay [14], in [16] and in assay [17] was inactive. Also, the potentiation in [15] is 9.01% (active).
On to `CCSc1ccccc1C(=O)NCCc1ccccc1`, for which the outcome in [1], in [2], in assay [3], in assay [4], in [5] and in assay [6] was inactive. For the same molecule, the result in assay [7], in [8], in assay [9], in assay [10], in assay [11] and in assay [12] was inactive. Also, the result in assay [13], in assay [14], in assay [15], in assay [16] and in assay [17] was inactive.
With `COc1cc(C2(c3ccc(O)c(OC)c3)C(=O)Nc3c(C)cc(Br)cc32)ccc1O`, the outcome in assay [1], in assay [2], in [3], in assay [5], in assay [6] and in [7] was inactive. For the same molecule, the result in assay [8], in [9], in [10], in [11], in assay [12] and in [13] was inactive. The result in assay [14], in [16], in [17] and in [20] was inactive. For the same molecule, the potentiation in assay [4] is 22% (active); in assay [15], 71.7% (active); in [19] it was 36.5% (active). Further, the activation in [18] is 168% (active).
